Screening results from PubChem BioAssay.
MITF inh: blocks human microphthalmia-associated transcription factor; AlphaScreen MITF homodimerization, bead proximity signal; inhibition, % at 2.6 µM; O75030; 650,000 tested, 0.91% active; in the data active means inhibition above about 50%;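 further: 0% = vehicle wells with protein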
GPR151 ag: activators of human GPR151 | Q8TDV0 | PathHunter beta-arrestin GPR151 cells, luminescence | activation, % at 11.2 µM | 650,000 tested, 1% active | AID 1508602; in the data active means activation above about 4.9%;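 further: 0% = median of compound wells and 100% = cells with positive control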
Target sequence (Q8TDV0 whole entry, looked up): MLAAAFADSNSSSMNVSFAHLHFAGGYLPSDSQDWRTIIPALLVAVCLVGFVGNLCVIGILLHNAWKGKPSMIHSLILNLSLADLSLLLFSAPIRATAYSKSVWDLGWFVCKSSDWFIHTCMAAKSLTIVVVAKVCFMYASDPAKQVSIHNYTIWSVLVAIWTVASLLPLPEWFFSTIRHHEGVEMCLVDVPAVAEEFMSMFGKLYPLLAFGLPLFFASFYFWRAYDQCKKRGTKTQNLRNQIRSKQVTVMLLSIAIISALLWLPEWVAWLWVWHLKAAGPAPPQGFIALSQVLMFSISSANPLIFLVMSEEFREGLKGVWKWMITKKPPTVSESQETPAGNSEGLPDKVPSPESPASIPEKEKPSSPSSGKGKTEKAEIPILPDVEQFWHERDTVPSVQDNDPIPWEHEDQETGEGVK
TEAD-YAP inh: TEAD-YAP interaction inhibition; HEK-TIYL cells, TEAD-Gal4/YAP UAS-luciferase luminescence; inhibition, % at 9.12 µM; 640,000 tested, 1.4% active; AID 1259422; in the data active means inhibition above about 32%;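 further: 0% = median of test compound wells and 100% = reference inhibitor wells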
FBW7 activator: human FBW7 E3 ligase activation, primary screen. AlphaScreen FBW7–phospho-cyclin E peptide binding, activator screen. Q969H0. normalized activity (activation), % at 26.1 µM. 650,000 tested, 0.13% active; in the data active means normalized activity above about 1.9%;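 further: purified mutant Fbw7 with reduced substrate affinity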
MITF confirm: confirmation of human MITF inhibitors; AlphaScreen MITF homodimerization, biotin/His-MITF beads; 4,700 tested, 16% active; AID 1259372; inhibition, % at 2.6 µM; shares compounds with MITF inh;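 active means inhibition above a cutoff derived from the DMSO control wells, cut at about 28% in these data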;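 further: 0% = MITF dimer wells with DMSO only; inhibitors lower the bead chemiluminescence by keeping MITF from dimerizing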
AS interf DR: counter-screen: compounds optically interfering with AlphaScreen. IC50, µM. AlphaScreen optical interference counterscreen, cell-free. 480 tested, 6% active. shares compounds with MITF inh; call rule not given here
AS interf ctr: AlphaScreen optical interference, counter-screen. shares compounds with MITF inh. LysRS AlphaScreen counterscreen, signal interference, triplicate. inhibition, % at 2.6 µM. 4,700 tested, 7.6% active;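 active means inhibition above a cutoff derived from the DMSO control wells, cut at about 30% in these data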
An asterisk follows results filed as active; · = not tested or not shown. In the library only some 3.4% were active in any assay of this set; here they are far more common.

SMILES	MITF inh	GPR151 ag	TEAD-YAP inh	FBW7 activator	MITF confirm	AS interf ctr	others
O=C(c1ccc([N+](=O)[O-])cc1)N1CCSC1c1ccc(Br)cc1 (stereo unspecified)	70*	-1	0	2	-13	-3
CCSc1nnc(NC(=O)c2cc(S(=O)(=O)N3CCCCC3)ccc2Cl)s1	57*	-1	-7	0	12	16
CCC(C)NCCOCCOc1ccc(OC)cc1 (stereo unspecified)	84*	-2	1	1	-16	6
COc1cc(CN2CCSCC2)ccc1OCc1ccccc1	53*	1	-50	0	14	24
CCC(=O)c1ccccc1OCCN1CCN(C)CC1	13	-1	7	0	·	·
C=CCNCCOCCOc1ccc(C(C)C)c(C)c1	52*	-1	4	0	0	1
N#CCCN(C(=O)COC(=O)c1ccc(Cl)cc1N)c1ccccc1	-4	1	-1	0	·	·
c1coc(CN2CCN(Cc3cccc4ccccc34)CC2)c1	76*	-2	-17	0	15	16
CC(=O)c1ccccc1OCCCCN1CCN(C)CC1	82*	2	2	0	-5	-7
Cc1ccc(NC(=O)CCNS(=O)(=O)c2ccc3nc(-c4ccccc4)[nH]c3c2)cc1	-3	0	12	0	·	·
COc1ccc(C2CC(=O)c3c([nH]c(C(=O)OCCOC(C)C)c3C)C2)cc1 (stereo unspecified)	10	1	3	0	·	·
CCOC(=O)c1sc(NC(=O)c2nn3c(C(F)(F)F)cc(-c4ccc(OC)cc4)nc3c2Br)c(C(=O)OCC)c1C	11	1	-5	0	·	·
COC(=O)c1sc(NC(=O)c2sc3ccccc3c2Cl)nc1C	28	2	-59	0	·	·
c1ccc(Oc2cccc(OCCn3cncn3)c2)cc1	67*	5	-10	0	-2	6
O=[N+]([O-])c1ccccc1OCCCCN1CCNCC1	67*	0	-10	0	4	6
CC(C)c1ccc2nc(SCC(=O)NCC3CCCO3)c(C#N)cc2c1 (stereo unspecified)	66*	0	9	0	11	19
CC(C)(C)NC(=O)COC(=O)Cc1ccc(Cl)cc1	116*	0	-2	0	16	0
O=C(c1nc2ccccn2c1CNCc1cnn(Cc2ccccc2)c1)N1CCOCC1	-11	1	4	0	·	·
c1ccc(N2CCN(C3CCN(Cc4ccncc4)CC3)CC2)cc1	75*	0	9	0	10	17
CCOC(=O)CC1C(C(=O)OCC)=[N+]([O-])OC1C(=O)OCC (stereo unspecified)	64*	0	0	0	22	19
Cn1c(=O)c2ccccc2n2c(SCC(=O)NC3CCCCC3)nnc12	73*	1	4	0	2	15
O=C(C1CCCN(Cc2cccnc2)C1)N1CCCCC1 (stereo unspecified)	104*	1	10	0	-26	-5
CS(=O)(=O)N1CCN(C2CCCC2)CC1	21	1	3	0	·	·
COc1ccc(CCNC(=O)c2cc(-c3cccc(OC)c3)nc3ccccc23)cc1	0	-2	9	1	·	·
COCCNC(=S)NNC(=O)c1cc(Cl)ccc1OC	63*	-1	-6	0	12	14
SMILES	MITF inh	GPR151 ag	TEAD-YAP inh	FBW7 activator	MITF confirm	AS interf ctr	others
NC(=O)c1ccc(NC(=O)CN(c2ccccc2Cl)S(=O)(=O)c2ccccc2)cc1	-1	1	-7	0	·	·
Cc1ccc(C(=O)Nc2ncn[nH]2)cc1Cl	0	0	-4	0	·	·
CCCN1CCN(C(=O)c2c(COC)n(CCc3ccccc3Cl)c(C)cc2=O)CC1	-28	0	1	0	·	·
COC(=O)C1=C(C(=O)OC)SC(=C2C(=S)C(C)(C)N(C(=O)c3ccccc3OC)c3ccc(Cl)cc32)S1	2	1	-12	0	·	·
CNC(=O)CSc1nnc(COc2ccccc2OC)n1C	-8	0	2	0	·	·
Cc1cccc(NC(=O)c2ccc(COc3ccccc3Br)cc2)n1	70*	-1	1	0	-5	-5
S=C1NC2(CCCC2)Cc2ccccc21	-2	1	10	0	·	·
